# Measured values taken from the supplement of paper PMC6555819.
# Columns and labels:
# Assay in all cases: PBM binding z-score (relative to random genomic background probes); higher = stronger binding; sequences stand for … in GC…GCGATTGACAGCGTAGAATGAAGG
# [1] = test system: FXR:RXRa (NR concentration 270 nM, RXRa partner concentration 90 nM)
# Procedure, shortened: (§1)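 Scanned fluorescence from custom Agilent 4×180K protein-binding microarrays was regression-normalized. Binding z-scores use random background probes as reference. Ligand-free nuclear receptor dimers were incubated on the arrays for 1 h and detected with antibodies against each partner (one per run).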
# [2] = test system: LXRa:RXRa (NR concentration 270 nM, RXRa partner concentration 90 nM)
# Procedure, shortened: as §1
# [3] = test system: LXRa homodimer (NR concentration 270 nM)
# Procedure, shortened: as §1
# [4] = test system: LXRb:RXRa (NR concentration 270 nM, RXRa partner concentration 90 nM)
# Procedure, shortened: as §1
# [5] = test system: LXRb homodimer (NR concentration 270 nM)
# Procedure, shortened: as §1
# [6] = test system: PPARa:RXRa (NR concentration 270 nM, RXRa partner concentration 90 nM)
# Procedure, shortened: as §1
# [7] = test system: PPARg:RXRa (NR concentration 180 nM, RXRa partner concentration 90 nM)
# Procedure, shortened: as §1
# [8] = test system: PPARg:RXRa 270nM:90nM, anti-RXR (NR concentration 270 nM, RXRa partner concentration 90 nM)
# Procedure, shortened: as §1
# [9] = test system: PPARg:RXRa 30nM:10nM, anti-RXR (NR concentration 30 nM, RXRa partner concentration 10 nM)
# Procedure, shortened: as §1
# [10] = test system: PPARg:RXRa 90nM:30nM, anti-RXR (NR concentration 90 nM, RXRa partner concentration 30 nM)
# Procedure, shortened: as §1
Sequence,PBM binding z-score [1],PBM binding z-score [2],PBM binding z-score [3],PBM binding z-score [4],PBM binding z-score [5],PBM binding z-score [6],PBM binding z-score [7],PBM binding z-score [8],PBM binding z-score [9],PBM binding z-score [10]
ATATGTAGCTTAGGGTCATTCAGAAAGTAGGGAA,4.3,4.47,1.67,4.49,1.7,4.7,2.42,3.28,1.35,2.4
CGTCCAAGGTCAATGCTAGGTCACTGAAAGCATT,6.84,5.66,3.98,4.6,0.791,5.16,4.37,5.11,1.68,3.62
ACTCGGAGGACAAATGTCAGAGCTACGCCAGTGA,-0.155,-0.111,-0.289,-0.522,-0.374,0.306,1.34,1.99,0.613,1.36
CCTTACGGGTCACGGGGTTATAGCACGACGAGCG,7.63,5.25,0.321,4.81,0.272,6.37,8.37,7.11,3.95,6.75
CCTTACGGGTCACTCCAGGTTCTAGCATCGGAGT,4.8,4.87,0.141,2.7,-0.137,4.28,2.96,3.49,0.999,2.15
CCTCGGAGGACAACAGGATGTCAGAGCTGCCAGA,-0.208,-0.272,-0.316,-0.845,-1.16,-0.631,0.183,-1.12,-0.754,-1.23
TCTCGGAGGACACGAAAGGGCAGAGCTCGACATC,0.131,0.581,-0.282,-0.082,-0.72,0.48,0.29,0.85,1.65,1.2
CGAACTAGGTTACCAGGACAGTGAAGAGGTTGGA,-0.174,-0.0635,-0.296,-0.238,-0.499,2.53,3.94,3.65,0.924,2.52
CGAACTAGGTCACCAGGACATTGAAGAGGTTGGA,4.15,2.68,0.557,1.82,-0.284,5.35,8.44,7.05,4.88,6.35
ATATGTAGGTTAGGGTCATTCAAAAAGTAGGGAA,4.97,4.06,1.57,4.59,1.42,5.83,7.96,7.02,4.85,6.73
ACTAGTAGGTCAGCTGAGGTCACACACAATTCGG,6.7,6.09,5.43,5.14,1.5,5.36,7.75,6.54,4.28,6.26
ATATGTAGGTTAGGATCATTCAGAAAGTAGGGAA,0.633,0.786,0.139,0.95,0.084,2.83,3.9,3.07,1.22,2.31
TGTCAGAGTTCAAAGGTAACGTAAGTATCCACAC,7.14,6.58,4.05,4.65,1.22,5.88,7.19,6.65,3.88,5.98
ATACCAAGGTTATCGTGAGGTCGTTGATACTAAC,3.14,4.42,2.28,2.93,0.533,2.77,1.24,1.56,0.633,1.07
ATCGAAACGTCGTGAGGTGAGTATACAGAAAGGC,-0.206,-0.348,-0.532,-0.359,-0.538,-0.0386,0.851,-0.286,-0.051,0.0788
ACTAACAGGCCAAGGGTCACTCAAGATTAGTCCG,2.89,3.27,0.663,3.06,0.292,4.35,6.9,6.64,4.86,6.91
CGAACTAGGGCACCAGGACAGTGAAGAGGTTGGA,-0.211,-0.347,-0.377,-0.672,-1.24,2.31,4.04,3.54,1.13,2.7
CAAACTAGGTCACCGGAAAGTCAAAGTCCGCATG,4.54,3.74,0.834,2.79,0.685,5.64,9.52,7.27,5.72,7.23
ATATGTAGGATAGGGTCATTCAGAAAGTAGGGAA,3.78,3.12,0.63,3.55,1.08,4.62,4.04,3.78,1.71,3.29
ATACCAAGGTGATCGTGAGTTCGTTGATACTAAC,0.706,0.653,0.426,0.294,-0.366,0.602,0.328,-0.00894,0.101,-0.0417
CGAACTAGGTAACCAGGACAGTGAAGAGGTTGGA,-0.0198,-0.368,-0.222,-0.525,-0.784,1.66,2.32,2,0.303,0.958
ATATGTAGGTTAGTGTCATTCAGAAAGTAGGGAA,1,1.03,0.483,1.41,0.974,3.21,4.15,3.57,1.5,2.8

Sequence,PBM binding z-score [1],PBM binding z-score [2],PBM binding z-score [3],PBM binding z-score [4],PBM binding z-score [5],PBM binding z-score [6],PBM binding z-score [7],PBM binding z-score [8],PBM binding z-score [9],PBM binding z-score [10]
CGAACTAGGTCACCAGGACAGTGAAGAGGTTGGA,3.86,2.39,-0.071,1.65,-0.543,5.04,8.82,7,4.54,6.65
CCTTACGGGTCAAGGTAATAGCACGGGTGGTACG,5.58,3.16,-0.011,2.58,-0.283,4.8,4.75,4.34,1.46,3.28
ATCGAAAGGTCGTGAGGTGTGTATACAGAAAGGC,5.39,4.05,0.0507,3.03,0.423,4.94,3.6,3.97,1.61,2.81
CCTCGGAGGACAACCGGAGGTCAGAGCTGCCAGA,1.26,2.64,2.71,1.52,-0.532,1.78,0.316,0.642,-0.954,0.0511
ATATGTAGGTTAGGGTCATTGAGAAAGTAGGGAA,4.91,4.11,1.17,4.32,2.74,5.89,7.58,6.31,4.39,5.93
ATATGAAGGTTATCGGGTCATTCAGTTTGCGCAT,4.04,3.38,1.74,3.02,0.891,4.1,4.21,4.21,1.52,3.11
CGAACTAGGTCATAGGACAGTGAAAGGCGACGTA,3.51,2.47,0.169,1.66,-0.283,5.07,9.06,7.62,6.41,7.72
CGTCCAAGGTCATGGGAGGTCAGTGAAGACAGAT,7.92,7.36,5.12,6.35,0.656,6.08,6.25,6.11,2.74,5.07
CCTACTGGGCCAAAGGTCCTTGATTCCAATGCTC,-0.0555,-0.225,-0.404,0.0817,-0.832,3.84,8.78,8.68,8.07,8.91
ATCGTAAGGTCGTGAGGTGAGTATACAGAAAGGC,3.26,2.69,-0.00472,2.14,0.775,3.87,1.99,2.39,0.777,1.55
CAGCCTAGTTCAGGGCCAGTATAGGAGGAACGTT,0.0528,-0.124,-0.0841,-0.218,-0.532,-0.241,-0.041,-0.6,-0.567,-0.509
CGTCAAAGTTCAAGTTAACGTAACAGAAAGCAGC,7.26,6.56,4.75,4.33,2.63,5.3,5.08,5.71,2.68,4.8
CAAACTAGGTCAAAGGTCAAACTCGAGCCAACCA,8.63,7.62,6.78,7.4,3.51,7.76,14.1,11.6,13.3,13.7
GCTTACGGGTCAAAGGTTACAGCATGAATAGAAT,8.04,5.9,0.488,6.05,0.89,7.24,12,9.99,10,11.5
CGTCCGAGGTCAATGCTAGGTCAGTGAAAGCATT,7.31,5.94,2.78,5.22,1.08,5.78,5.25,5.35,1.89,4.18
ATATGTAGGTTAGGCTCATTCAGAAAGTAGGGAA,-0.281,-0.0164,-0.0399,0.129,0.223,2.21,2.96,2.43,0.952,1.84
CGAACTAGTTCAAAGGACAGTGAAAGGCGACGTA,-0.112,-0.0127,-0.428,-0.231,-0.842,1.62,2.23,3.51,1.75,3.25
GCTCGGGGGACAAGGTCAGAGCTTTGTCCGTAGA,3.46,3.46,0.143,3.96,4.29,4.25,3.61,4.54,1.72,3.56
CCTTACGGGCCACGAGGTTATAGCACGACGAGCG,0.333,0.406,-0.158,0.202,-0.806,1.44,1.29,0.67,-0.315,0.471
CGTCTAAGGTCAAAGGTCAGTGAAGAGATGACGG,8.79,7.27,4.41,6.95,2.67,7.45,11,8.6,8.75,10.3
CCGACGGGGGCAAGGTTACCATAACGCACAGCCA,3.14,3.01,0.301,4.21,3.34,3.96,2.74,3.36,1.37,2.84
ATCGGAAGGTCGAGGTGAGTATAGAGAAAGGGAA,2.07,1.65,-0.107,1.23,0.134,2.5,1.23,1.33,0.513,0.876
